“And” between values parts separate entries of the source, which are not always exact repeats. Equal entries are not always repeated. Results filed as inconclusive are left out. Entries that show only a call come without a potency. The source made the active and inactive calls. Calls follow the shape of the dose curve; as a rule, active = well fitted cell-killing curve with a large enough effect in the repeat runs; inconclusive = weak or mixed curves, or effect the other way; inactive = flat fitted curve, though single readings scatter.

Data on 40 compounds can be found in PubChem BioAssay (Tox21).
Potency is read from the fitted curve at half-maximal effect.

The nature of this assay: qHTS assay to identify small molecule antagonists of the constitutive androstane receptor (CAR) signaling pathway - cell viability counter screen (AID 1224837). Also: nearly all actives have a fitted effect of over 45% in size. The settings on record: HepG2-CYP2B6-hCAR viability, CellTiter-Fluor, 23 h, co-treated with 50 nM CITCO; series mostly up to 92.4 µM; activity change, negative = cytotoxicity: at the top concentration. The text has this: National Center for Advancing Translational Sciences [NCATS]
NIH Chemical Genomics Center [NCGC]
U.S. Environmental Protection Agency [EPA]
National Institutes of Environmental Health Sciences [NIEHS]
National Toxicology Program [NTP]
U.S. Food and Drug Administration [FDA]
The constitutive androstane receptor (CAR) is a nuclear receptor which regulates multiple drug metabolizing enzymes (DMEs) and transporters. Activating CAR will generally increase the transcription and subsequent translation of CYP2B6 and CYP3A4. These two DMEs represent about 50% of the drug metabolizing potential in the body. When CAR is deactivated, the metabolizing potential in the body will decrease, subsequently increasing the toxicity in the body or lowering the therapeutic potential of a pro-drug. Recently, there have also been studies performed indicating CARs role in energy metabolism and cancer therapy. Therefore, inhibiting CARs activity could have a potential effect on diabetes and cancer. Identifying environmental toxins and compounds which modulate CAR, through the use of the Tox21 10K compound collection, will be an important step in determining the toxicity and potential therapeutic effects these factors will have on the human body. To differentiate true CAR antagonists from cytotoxic substances, the assay is multiplexed with a cell viability assay.
Tox21 Assay Protocol Summary:
A double-stable (hCAR and CYP2B6-2.2kb) transfected cell line, derived from human hepatoma (HepG2) cells, was utilized for the duration of the quantitative high-throughput screens. The HepG2-CYP2B6-hCAR cells were dispensed at 2500 cells/4 uL/well in 1536-well white solid bottom plates using a Multidrop Combi. After the assay plates were incubated at 37 C/5% CO2 for 4 hrs, 23 nL of compounds at 15 concentrations (from 5-48 columns) or positive control (from 1 to 4 columns) were transferred to the assay plates using a Pintool station. One uL of CITCO (final concentration = 50 nM) was added, using a Flying Reagent Dispenser, inside each well. After a 23 hr incubation period at 37 C/5% CO2, 1 uL of CellTiter-Fluor reagent was added into each well of the assay plates using a Flying Reagent Dispenser. The fluorescence intensity in the plates was then measured using a ViewLux plate reader.
Background: In qHTS, concentration-response curves come from the screen itself.
As for `OCCOCCOCCOCCO`, the Potency result was “inactive”. Turning to `CCc1ccc(O)cc1`, the Potency result was “inactive”. In the case of `O=S(=O)(O)CCS`, the Potency entry was “inactive”.

With `CN(C)c1ccc(C(=N)c2ccc(N(C)C)cc2)cc1`, the Potency was 24 µM (active) and 26.3 µM (active). As for `CCCCCCC(C)(C)S`, the Potency result was “inactive”. Turning to `COCC(C)O` (stereo not given), the Potency entry was “inactive”. Turning to `CC(C)n1c(/C=C/[C@@H](O)C[C@@H](O)CC(=O)O)c(-c2ccc(F)cc2)c2ccccc21`, the Potency result was “inactive”. Same read-out and setting: with `Oc1ccc2ccccc2c1` the entry was “inactive”. The same measure, in the same setting: with `Clc1cc(Cl)c(Cl)cc1Cl` the entry was “inactive”; with `CCC(=O)O`, “inactive”. For the compound `Cc1ccc(N)c(S(=O)(=O)O)c1`, the Potency result is “inactive”. With `NCCNCCNCCNCCN`, the Potency entry was “inactive”. For the compound `CC(C)(CO)COC(=O)C(C)(C)CO`, the Potency entry is “inactive”. Still for that read-out and setting: with `O=C1O[C@H](CO)[C@@H](O)[C@H](O)[C@H]1O` the entry was “inactive”; with `Nc1nc2ncc(CNc3ccc(C(=O)N[C@@H](CCC(=O)O)C(=O)O)cc3)nc2c(=O)[nH]1`, “inactive”; with `CC(C)NCC(O)COc1cccc2ccccc12` (stereo not given), “inactive”.

Turning to `c1ccc2ccccc2c1`, the Potency result was “inactive”. For the compound `CC1CC(OC(=O)c2ccccc2O)CC(C)(C)C1` (stereo not given), the Potency entry was “inactive”. Turning to `O=[N+]([O-])c1cccc(Cl)c1`, the Potency entry was “inactive”.

Take `CC1=C(/C=C/C(C)=C/C=C/C(C)=C/CO)C(C)(C)CCC1`: the Potency entry was “inactive”.

For `CCOC(=O)/C=C\C(=O)OCC`, the Potency entry was “inactive”. As for `Cc1cc(Cc2ccc(N)c(C)c2)ccc1N`, the Potency entry is “inactive”. Take `C=C1C2CCC(C2)C1(C)C` (stereo not given): the Potency result is “inactive”. On to `C=C(C)C(=O)OCCC[Si](OC)(OC)OC`, for which the Potency result was “inactive”.

Take `c1ccc2[nH]cnc2c1`: the Potency result is “inactive”.

Take `CC(C)(N=C=O)c1cccc(C(C)(C)N=C=O)c1`: the Potency entry was “inactive”. `COC(=O)Nc1nc2ccc(Sc3ccccc3)cc2[nH]1`: the Potency result is “inactive”. `ClC1=C(Cl)C(Cl)(Cl)C(Cl)=C1Cl`: the Potency result is “inactive”.

With `Cc1cc(NS(=O)(=O)c2ccc(N)cc2)no1`, the Potency entry is “inactive”. On to `O=S(=O)(Oc1ccc(Cl)cc1Cl)c1ccccc1`, for which the Potency entry is “inactive”. Take `C=CC(=O)OCCCCCCCC(C)C`: the Potency entry was “inactive”.

Regarding `O=C1CCCCC1`, the Potency result is “inactive”. On to `CS(=O)(=O)Nc1ccc([N+](=O)[O-])cc1Oc1ccccc1`, for which the “activity change, negative = cytotoxicity” value is -17.3% [at 42.5 µM] (inactive). With `O=C(O)c1cc(-c2ccccc2)nc2ccccc12`, the Potency result is “inactive”. As for `O=C(c1ccc(O)cc1)c1ccc(O)cc1O`, the Potency result is “inactive”. Take `CCCCC(CC)COC(=O)/C=C\C(=O)OCC(CC)CCCC` (stereo not given): the Potency entry was “inactive”. As for `CCCCC(CC)C(=O)OCCOCCOCCOC(=O)C(CC)CCCC` (stereo not given), the Potency result is “inactive”. Regarding `CCCCCCOC(C)=O`, the Potency entry was “inactive”. For `CCOC(=O)C1OC1c1ccccc1` (stereo not given), the Potency result is “inactive”. In the case of `O=Nc1ccc(O)cc1`, the “activity change, negative = cytotoxicity” value is 3.04% (inactive).
